Most compounds without a hit are left out; they make up all but 19% or so of the library.
uPA surface inh = cell surface uPA generation inhibition | cell surface uPA generation assay, qHTS | Potency, µM (highest dose often 38.3 µM), without a hit: top-dose activity change, negative = inhibition, hits mostly inhibitors | 330,000 tested, 0.31% active; active = well fitted inhibition curve with a large enough effect; inconclusive = small, poorly fitted or top-dose-only effect; inactive = no such curve, though single readings can be large or run the other way; tested in mouse RAW 264.7 cells; note: potency is the fitted concentration of half-maximal effect; nearly all actives have a fitted effect of over 55% in size
HT1080 IDH1KD tx = toxicity to HT-1080 IDH1 knockdown cells (counter line); HT-1080 IDH1 knockdown viability, ATP luminescence, 48 h; Potency, µM (highest dose often 46.1 µM), without a hit: top-dose activity, negative = toxicity, most hits filed as cytotoxic; 360,000 tested, 2% active;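 note: potency is the fitted concentration of half-maximal effect; 0% = DMSO wells and -100% = cell-free medium wells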
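Viability of IDH1-knockdown HT-1080 fibrosarcoma cells was assessed by CellTiter-Glo after 48 h at 37 °C with titrated compound; concentration-effect curves were classified by fit quality and response size.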
IL1B secr inh = inflammasome signaling inhibition, IL-1 beta readout; THP-1 LPS/ATP IL-1B secretion, AlphaLISA, 16 h; stronger effect = lower value; activity change, % at 57.5 µM; 360,000 tested, 4.7% active; AID 743279; in the data active = activity change below about -50%; inconclusive = mostly about -30% to -49%
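Secreted IL-1B measured by AlphaLISA bead assay after 16 h compound exposure of THP-1 cells; compounds (final up to 57.5 uM) added 1 h before LPS (250 ng/mL) and ATP (1.25 mM) stimulation; lower signal means less secretion.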
HT1080-NT tox = kills 2HG-producing HT-1080-NT fibrosarcoma cells | Potency, µM (titrated, usually from 46.1 µM), without a hit: at the highest dose activity, negative = less viability, actives largely listed as cytotoxic | HT-1080-NT fibrosarcoma viability, CellTiter-Glo ATP luminescence, 48 h | 360,000 tested, 1.6% active;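 note: NT is the 2HG producing partner of a matched IDH1 knockdown line; potency is the fitted concentration of half-maximal effect; 0% = DMSO-treated cells and -100% = media-only wells without cells; nearly all actives have a fitted effect of over 55% in size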
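Fibrosarcoma NT cells, 750 per well in 5% FBS RPMI, were exposed to compound for 48 hours. Viability: CellTiter-Glo luminescence.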
TDP1 cell CPT = DT40-hTDP1 cell growth loss with CPT; chicken DT40 Tdp1-/-;hTDP1 cells + 20 nM CPT, ATP luminescence, 48 h; Potency, µM (doses to about 46.2 µM), inactives show at the top dose activity change, negative = growth inhibition, usual class: inhibitors; 420,000 tested, 12% active; AID 686979; note: potency is the fitted concentration of half-maximal effect; nearly all actives have a fitted effect of over 55% in size
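Cell growth measured by CellTiter-Glo luminescence after a minimum 48 h, 37 C compound exposure with 20 nM CPT in Tdp1-knockout DT40 cells stably expressing hTDP1, seeded 400/well; qHTS titration format.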
TDP1 cell noCPT = qHTS for Inhibitors of human tyrosyl-DNA phosphodiesterase 1 (TDP1): qHTS in cells in absence of CPT. 420,000 tested, 15% active. DT40 Tdp1-/- hTDP1 cells, no CPT, ATP luminescence, 48 h. AID 686978, 2013. Potency, µM (series often up to 46.2 µM), inactives show at the highest dose activity change, negative = growth inhibition, most hits filed as inhibitors; note: potency is the fitted concentration of half-maximal effect; nearly all actives have a fitted effect of over 55% in size
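Readout: luminescence from CellTiter-Glo after 30 min in the dark at RT. Cells: DT40 Tdp1-/- with stable hTDP1, 400/well. Exposure: compounds alone, ≥48 hr, 37 °C.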
The depositor's hits bear a star; i = inactive; ? = inconclusive; . = not tested or not shown; ! = not confirmed by another sample; [ ] = dose if it differs, or a comment. Unless noted, calls come from the whole dose curve; as a rule, active = well fitted curve in the direction sought with a large enough effect; inconclusive = small, poorly fitted or top-dose-only effect, or another doubt; inactive = no such curve, though single readings can be large; an effect the other way counts as inactive or inconclusive. Unless noted, % is set by controls: 0 for no effect and ±100 for the full control effect.

SMILES	uPA surface inh	HT1080 IDH1KD tx	IL1B secr inh	HT1080-NT tox	TDP1 cell CPT	TDP1 cell noCPT
Cc1cccc(CN2CCN(Cc3nc4c(s3)CCCC4)CC2CCO)n1 (stereo not drawn)	7.3%	-3.5%	18.3	-2.1%	-4.2%	-14.9%
O=C(NCCc1ccccc1)C1CCC(Cn2c(=O)c3ccccc3n(Cc3cccc(F)c3)c2=O)CC1 (stereo not drawn)	3.7%	5.6%	15.6	6.9%	?	?
COc1ccc(C)cc1-n1nnnc1SCC(=O)NC1CCS(=O)(=O)C1 (stereo not drawn)	8.4%	2.8%	0.3	5.8%	-6.4%	14.6%
COc1ccc(-c2nc(CN3CCN(Cc4ccccc4)CC3)c(C)o2)cc1	-7.9%	-7.3%	-7.4	-9.0%	5.0%	-13.2%
O=C(CSc1ccc([N+](=O)[O-])cc1)Nc1cccc(S(=O)(=O)N2CCOCC2)c1	-4.6%	0.0%	-67.5*	3.1%	-1.3%	-4.7%
Cc1ccc(NC(=O)CCn2c(=S)oc3ccccc32)cc1F	0.8%	7.6%	7.1	6.6%	-16.6%	?
CCCCCCCCCCCCCCCCCCN(CCCCCCCCCCCCCCCCCC)c1ccccc1	.	.	.	.	3.2%	3.6%
Cc1ccc(-n2cnc3cc(C(=O)NC4CCCCCC4)ccc32)c(C)c1	.	.	.	.	?	16.4µM*
O=C(NCCCN1CCOCC1)c1cnn(-c2ncc3c(n2)-c2ccccc2CC3)c1C1CC1	.	.	.	.	-2.0%[9.04 µM]	-15.3%
CCc1nn(CC(=O)NCc2ccc(OC)c(OC)c2)c(=O)c2cc3sc(C)cc3n12	.	.	.	.	?	-1.7%
CCN(CC)c1ccc(NC(=O)c2cccc(C)c2OC)c(C)c1	.	?	-22.2	?	12.6µM*	11.2µM*
NS(=O)(=O)c1ccc(NC(=O)COC(=O)CNC(=O)C23CC4CC(CC(C4)C2)C3)cc1	-5.3%	-1.0%	20.7	-8.4%	?	35.5%
CCOc1cc(C=C(C#N)C#N)ccc1Oc1ccc([N+](=O)[O-])cn1	-8.3%	-2.6%	-28.6	-0.3%	18.4µM*	13µM*
CN1CCc2nc3ccc(Cl)cc3c(-c3ccccc3Cl)c2C1	-6.7%	-19.7%	-56.4*	-23.3%	?	?
CCOC(=O)c1cc(-c2ccccc2)nc2c(O)cccc12	-7.8%	-23.4%	8.0	-1.4%	-17.0%	-13.7%
CN(C)/C=N/C(=S)Nc1ccc(Cl)c(Cl)c1	-5.9%	?	-91.2*	-15.3%	?	?
Cc1ccc(NC(=O)NCCOCCn2c(=O)oc3ccccc32)cc1F	.	.	.	.	5.8µM*	5.8µM*
CCOC(=O)[C@@H](C)N(Cc1ccc(OC)cc1)S(=O)(=O)N(Cc1ccccc1)[C@H](C(=O)OC)C(C)C	-18.3%	-3.7%	16.7	-21.4%	?	-92.7%
Cc1ccc(C)c(S(=O)(=O)N2CCCOC2CNC(=O)C(=O)NCCc2ccccc2)c1 (stereo not drawn)	-8.4%	-17.1%	i	-4.8%	?	16.4µM*
CSC1=NC(C)(C)C=C(/C=C/c2ccc(Cl)cc2)N1	-14.3%	?	-101.1*	23.1µM*	20.6µM*	16.4µM*
Cc1ccc(/C=N/NC(=O)c2cccc([N+](=O)[O-])c2)o1	4.1%	20.0%	-4.9	0.0%	13.8%	7.4%
C(=N\Nc1ccccn1)/c1c[nH]c2ccccc12	-8.5%	-1.4%	-94.8*	-0.3%	?	?
CCCC(C(=O)Nc1ccc2c(C)cc(=O)oc2c1)c1ccccc1 (stereo not drawn)	4.2%	17.2%	59.3	27.9%	25.9µM*	?
CCn1nc(C)c(/C=N/NC(=O)Cn2nccc2C)c1C	-9.0%	7.0%	21.6	13.5%	-15.6%	-0.7%
Cc1c(NC(=O)c2cccc(NS(C)(=O)=O)c2)c(=O)n(-c2ccccc2)n1C	3.9%	7.2%	13.8	-0.3%	2.0%	26.8%
SMILES	uPA surface inh	HT1080 IDH1KD tx	IL1B secr inh	HT1080-NT tox	TDP1 cell CPT	TDP1 cell noCPT
Cc1ccc(C)c(Cn2c(CN(C)Cc3ccccc3)nc3c2c(=O)n(C)c(=O)n3C)c1	-8.6%	-5.5%	-7.1	-6.5%	18.4µM*	14.6µM*
Oc1ccc(/C=N/Nc2cc(N3CCOCC3)nc(N3CCOCC3)n2)cc1O	-1.5%	-1.9%	25.2	-0.7%	?	20.6µM*
CCN1C(=NCCc2ccc(Br)cc2)N[C@@H](c2ccccc2)[C@H](C(=O)OC)[C@H]1C	-1.0%	-28.5%	0.0	-22.3%	23.1µM*	18.4µM*
C[C@H]1C(O)[C@@]23CCC4C5(C=[N+](CCO)C[C@]4(C)CCC5)C2C[C@@H]1C3 (stereo partly drawn)	.	.	.	.	-2.7%[9.04 µM]	-10.8%[9.04 µM]
Cc1cc(C)c(S(=O)(=O)Nc2ccccc2C(=O)N2CCCC2)c(C)c1	4.9%	-2.1%	-5.2	-1.0%	?	?
Cc1ccc(Cl)cc1N1CCN(c2ncnc3onc(-c4ccc(F)cc4)c23)CC1	.	.	.	.	-0.5%	-6.7%
Cc1ccc(C2CC(c3cccs3)=NN2S(=O)(=O)c2ccc(C)cc2)cc1 (stereo not drawn)	1.4%	-4.8%	-0.1	0.2%	20.6µM*	23.1µM*
CC(C)N1CCc2c(sc(NC(=O)c3cc4cc([N+](=O)[O-])ccc4s3)c2C(N)=O)C1	-5.0%	?	121.4	?	4.61µM*	4.61µM*
COc1ccc(-c2cc(C(=O)NCC3CCCO3)c3ccccc3n2)c(OC)c1 (stereo not drawn)	-0.8%	1.2%	29.8	-0.4%	?	?
CC(C)C[C@H](NC(=O)c1nc[nH]c1C(=O)NCC(=O)OC(C)(C)C)C(=O)OC(C)(C)C	?	-10.3%	-28.7	-16.3%	?	?
Cc1nc(N(C)C)c2sc(=S)n(Cc3ccccc3)c2n1	4.1%	20.5%	41.2	6.8%	12.0%	6.7%
CCCCC[n+]1ccn(C2=C([O-])c3ccccc3C(=O)/C2=N\S(=O)(=O)c2ccccc2)c1	-15.5%	18.4µM*	20.4	?	14.6µM*	18.4µM*
O=C(CCSCc1cccc(F)c1)NCc1ccc(F)cc1	8.8%	4.7%	19.0	-0.1%	?	18.4µM*
O=C(Nc1ccc(-c2nc3ccccc3[nH]2)cc1)c1ccco1	-23.0%	-14.4%	-14.7	?	14.6µM*	14.6µM*
O=C(Nc1cccc2nsnc12)c1cccnc1Cl	4.6%	22.5%	-11.9	20.1%	-23.9%	-25.7%
S=c1nc(Cc2ccc(Cl)cc2)[nH]c2ccccc12	2.4%	-6.2%	-9.9	-14.7%	-29.5%	?
COc1ccc(CN2CCCC(C(=O)N3CCCC3)C2)c(OC)c1OC (stereo not drawn)	.	13.4%	27.2	13.4%	-29.6%	-7.1%
CC(=O)c1cccc(NC(=S)NCCc2ccc(Cl)cc2)c1	.	-0.2%	-92.3*	-2.8%	?	18.4µM*
CCCCNc1c(-c2ccc(SC3CCCCC3)c(OC)c2)nc2ccc(C)cn12	?	?	-68.5*!	?	23.1µM*	18.4µM*

Source: PubChem BioAssay (National Center for Advancing Translational Sciences (NCATS))
